Data published in PubChem BioAssay (NCATS).
Results filed as inconclusive are left out. Unmarked numbers belong to inactive results. Activity calls are given as the source filed them. Calls come from the whole dose curve; as a rule, active = well fitted inhibition curve with a large enough effect; inconclusive = small, poorly fitted or top-dose-only effect; inactive = flat fitted curve, though single readings scatter.

Each compound was assayed against Phospholipid hydroperoxide glutathione peroxidase GPX4 (Homo sapiens) (UniProt P36969) (assay: Primary qHTS Assay for Inhibitors of Recombinant Selenoprotein Glutathione Peroxidase 4 (GPX4) (AID 1845192; note: nearly all actives have a fitted effect of over 65% in size)). Details: recombinant GPX4, GR-coupled NADPH fluorescence, 15 min; series mostly up to 50 µM; activity change, negative = inhibition: at the top concentration.
Source text: Assay Provider: Elias S.J. Arner MD PhD.
Department of Medical Biochemistry and Biophysics
Karolinska Institutet, Solna, Stockholm, Sweden
Selenoprotein glutathione peroxidases (GPX), like the ubiquitously expressed GPX1 and the ferroptosis modulator GPX4, enact their antioxidant activities by reducing hydroperoxides using glutathione. […] GPX1 and GPX4 inhibitors have thus shown promise as anti-cancer agents. Existing inhibitors are often promiscuous, or modulate GPX activity only indirectly, so novel direct inhibitors identified through screening against GPX1 and GPX4 could be valuable. Here, we developed optimized glutathione reductase (GR)-coupled GPX assays for the biochemical high-throughput screen (HTS) of almost 12,000 compounds with known mechanisms of action. Initial hits were triaged using a GR counter-screen, assessed for isoform specificity using a separate GPX2 assay, and were assessed for general selenocysteine-targeting activity using a thioredoxin reductase (TXNRD1) assay. With this suite of assays, we identified novel GPX1/GPX2- and GPX4-specific inhibitors and can here present a validated pipeline for future discovery research for selenoprotein-targeting agents.
SEQUENCE No. (e.g., 1, 2, 3, etc.); […] (e.g., Cells, Incubation, Reagent, etc.); VALUE; DESCRIPTION.
1; Reagent 1; 3 uL; 333.33 nM GPx4 enzyme or no enzyme control in 1536-well, black, solid Greiner assay plate.
2; Compound; 25 nL; Kalypsis pin tool (Wako USA) equipped with a 1536-well pin head.
3; Incubation; 30 min; room temperature.
4; Reagent 2; 1 uL; 500 nM GR, 5 mM GSH, 2.5 mM NADPH solution
5; Reagent 3; 1 uL; 2.5 mM CHP in 50% EtOH.
6; Detection; Fluorescence; ViewLux microplate reader, excitation 340 nm and emission 450 nm.
7; Incubation; 15 min; room temperature.
8; Detection; Fluorescence; ViewLux microplate reader, excitation 340 nm and emission 450 nm.
NOTES (numbers refer to Sequence numbers above)
1. 3 µL of 333.33 nM GPX4 and 0.016% BSA in assay buffer (50 mM Tris-HCl, 2 mM EDTA (pH 7.5), 150 mM NaCl) was added to columns 3-48 of 1536-well plates using a BioRAPTR Flying Reagent Dispenser (Let's Go Robotics (LGR), Carlsbad, CA). A no-enzyme control (0.01% BSA in TES assay buffer) was added to columns 1-2.
2. 25 nL, library and DMSO controls were added to each well with a pin tool (Kalypsys).
3. The assay plates were incubated for 30 minutes at room temperature.
4. 1 µL of master mix (500 nM glutathione reductase (GR), 5 mM reduced glutathione (GSH), 2.5 mM NADPH in assay buffer) was added.
5. 1 µL of cumene hydroperoxide (CHP) ([2.5 mM] in 50% EtOH) was then added within 5 minutes to initiate the reaction. Final concentrations were: 200 nM GPX4, 1 mM GSH, 0.5 mM CHP, 0.5 mM NADPH, 100 nM GR, 0.01% BSA.
6. Initial fluorescence readout (t=0) at 340/450 nm was measured using a ViewLux multimodal detector (PerkinElmer, Waltham, MA).
8. Endpoint fluorescence readout (t=15) at 340/450 nm was measured 15 min after room temperature incubation.
% is set by controls: 0 for no effect and ±100 for the full control effect; potency is the fitted concentration of half-maximal effect.

Chain of Phospholipid hydroperoxide glutathione peroxidase GPX4 (Homo sapiens) (P36969 whole entry, looked up): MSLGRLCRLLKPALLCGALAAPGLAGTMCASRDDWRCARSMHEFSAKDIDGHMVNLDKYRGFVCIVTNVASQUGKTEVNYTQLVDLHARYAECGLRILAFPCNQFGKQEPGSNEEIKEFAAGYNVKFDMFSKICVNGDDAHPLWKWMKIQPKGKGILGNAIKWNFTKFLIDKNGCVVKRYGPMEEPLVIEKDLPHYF

SMILES | activity change, negative = inhibition | outcome | Potency
NC(=O)c1cnc2[nH]ccc2c1NC1C2CC3C[C@H]1CC(O)(C3)C2 (stereo not given in full) | -10.5% |  | 
COC(=O)C1=C(C)NC(c2ncc(F)cc2F)=N[C@H]1c1ccc(F)cc1Cl | -11.3% |  | 
CC1(N)CCN(c2cnc(-c3cccc(Cl)c3Cl)c(N)n2)CC1 | -0.596% [at 27.8 µM] |  | 
O=C(/C=C\n1cnc(-c2cc(C(F)(F)F)cc(C(F)(F)F)c2)n1)NNc1ccccn1 | 4.33% |  | 
CC[C@H]1OC(=O)[C@H](C)C(=O)[C@H](C)[C@@H](O[C@H]2O[C@H](C)C[C@H](N(C)C)[C@H]2O)[C@](C)(OC)C[C@@H](C)C(=O)[C@H](C)[C@H]2N(CCCCn3cnc(-c4cccnc4)c3)C(=O)O[C@]12C | 2.03% |  | 
CNC(=O)[C@@H](NC(=O)[C@H](CC(C)C)[C@H](O)C(=O)NO)C(C)(C)C |  | inactive | 
C[C@@H]1CC(=O)Nc2cccc(-c3cnn(C(C)(C)C)c3)c2N1 | -6.05% |  | 
COCCNc1cc(NC(=O)N2CCCc3cc(CN4CCN(C)CC4=O)c(C=O)nc32)ncc1C#N |  | inactive [at 9.73 µM] | 
CC(=O)c1ccc2c(c1)c1cc(C(C)=O)ccc1n2CCNC(C)C |  |  | 16.1 µM (active)
O=C1CC(c2c[nH]c3ccc(F)cc23)C(=O)N1 (stereo not given) |  | inactive | 
CCOc1ccc(Cc2cc([C@@H]3O[C@H](CO)[C@@H](O)[C@H](O)[C@H]3O)ccc2Cl)cc1 |  |  | inactive
COC1=C2C[C@H](C)C[C@H](OC)[C@H](O)[C@@H](C)/C=C(/C)[C@H](OC(N)=O)[C@@H](OC)/C=C\C=C(\C)C(=O)NC(=CC1=O)C2=O | -54.4% |  | 
O=c1[nH]nc2c3c(cccc13)NC(CN1Cc3ccccc3C1)=N2 | -16.5% |  | 
O=C(Nc1nccs1)C(c1cc(F)ccc1O)N1Cc2ccccc2C1=O (stereo not given) | -16.3% |  | 
COc1cc(-c2cn(C)c(=O)c3cnccc23)cc(OC)c1CN(C)C | -15.2% |  | 
NS(=O)(=O)c1ccc(NC(=S)N2CCN(C/C=C/c3ccccc3)CC2)cc1 | -20.3% |  | 
Cc1c(NC(=O)c2cc(C(N)=O)nc3cc(F)ccc23)c(C(F)(F)F)nn1Cc1ccc(C(C)(C)C)cc1 |  | inactive | 
CONC(=O)Nc1ccc(-c2sc3c(c2CN(C)Cc2ccccc2)c(=O)n(-c2ccccc2)c(=O)n3Cc2c(F)cccc2F)cc1 |  | inactive | 
CCS(=O)(=O)Nc1ccc(Oc2ccc(F)cc2F)c(-c2cn(C)c(=O)c3[nH]ccc23)c1 | -15.4% |  | 
Fc1ccc(-c2csc3ncnc(NCc4ccc5c(c4)OCO5)c23)cc1 | -5.75% |  | 

SMILES | activity change, negative = inhibition | outcome | Potency
O=C(/C=C/C#Cc1cccc(NS(=O)(=O)c2ccccc2)c1)NO | -20.7% [at 27.8 µM] |  | 
O=C(O)c1ccc(O)c2ncccc12 |  | inactive | 
COc1nc(OCc2cccc(-c3ccccc3)c2C)ccc1CNCCNC(C)=O | -15.8% |  | 
O=C1S/C(=C\c2ccc(OCc3cccc(B(O)O)c3)cc2)C(=O)N1Cc1ccc(F)cc1 | -22.9% |  | 
Cn1cc(-c2ccc(-c3cncc(Cl)c3N3CCC4(CCNC4=O)CC3)cc2)cn1 | -0.671% |  | 
CN(C)CCN1C(=O)c2cccc3cc(NC(N)=O)cc(c23)C1=O | -14% |  | 
O=c1ncccn1[C@@H]1O[C@H](CO)[C@@H](O)[C@H]1O |  | inactive | 
COc1cc2c3c(n(CCCNCCO)c(=O)c2cc1OC)-c1cc2c(cc1C3=O)OCO2 | 1.25% |  | 
O=C(/C=C/c1ccc(/C=C/C(=O)Nc2ccc(C3=NCCN3)cc2)cc1)Nc1ccc(C2=NCCN2)cc1 | -10.1% [at 4.52 µM] |  | 
O=C(Nc1cnn2ccc(N3CCC[C@@H]3c3cc(F)ccc3F)nc12)N1CC[C@H](O)C1 | -4.39% |  | 
COc1cc2c(cc1OC)CN(CCc1ccc(-n3nnc(-c4cc(OC)c(OC)cc4NC(=O)c4cc(=O)c5ccccc5o4)n3)cc1)CC2 |  | inactive [at 0.409 µM] | 
O=C(NO)c1ccc(C2=Nc3ccccc3Oc3ccccc32)cc1 | -25.3% |  | 
CN(C)C(N)=NC(=N)N |  | inactive [setting not given] | 
Cc1c[nH]c2nc(Nc3ccc(N4CCN(C)CC4)c(F)c3)nc(-c3cccc(CC#N)c3)c12 | -12.1% |  | 
COc1cc(-c2cn(C)c(=O)c3cnccc23)c(OC)cc1CN(C)C | -2.8% |  | 
CC1=C2[N-][C@H]([C@H](CC(N)=O)[C@@]2(C)CCC(=O)NC[C@@H](C)OP(=O)([O-])O[C@H]2[C@@H](O)[C@@H](n3cnc4cc(C)c(C)cc43)O[C@@H]2CO)[C@]2(C)N=C(C(C)=C3N=C(C=C4N=C1[C@@H](CCC(N)=O)C4(C)C)[C@@H](CCC(N)=O)[C@]3(C)CC(N)=O)[C@@H](CCC(N)=O)[C@]2(C)CC(N)=O.O.[Co+2] |  | inactive | 
CC(C)[C@H]1C(=O)N[C@@H](CCCN=C(N)N)C(=O)NCC(=O)N[C@@H](CC(=O)O)C(=O)N[C@H](Cc2ccccc2)C(=O)N1C |  |  | inactive
CC1(C)OC2=C(C(=O)c3ccccc3C2=O)[C@H](NCc2ccccc2)[C@@H]1O | -18.7% |  | 
O=C1OC(COc2ccccc2[N+](=O)[O-])CC1Cc1ccccc1 (stereo not given) | -0.944% |  | 
CN(C)C[C@@H]1CCn2cc(c3ccccc32)C2=C(C(=O)NC2=O)c2cn(c3ccccc23)CCO1 | -6.39% |  | 
